NR2F2 inh: inhibitors of human COUP-TFII (NR2F2) | AID 686940 | HEK293T NGFI-A luciferase reporter, luminescence | 370,000 tested, 0.7% active | inhibition, % at 8.6 µM;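 active = inhibition above a per-plate cutoff, mean inhibition of test wells between control levels plus 3 SD, cut at about 38% in these data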;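 also: cells cotransfected with COUP-TFII expression vector driving the NGFI-A reporter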
Target sequence (P24468 whole entry, looked up): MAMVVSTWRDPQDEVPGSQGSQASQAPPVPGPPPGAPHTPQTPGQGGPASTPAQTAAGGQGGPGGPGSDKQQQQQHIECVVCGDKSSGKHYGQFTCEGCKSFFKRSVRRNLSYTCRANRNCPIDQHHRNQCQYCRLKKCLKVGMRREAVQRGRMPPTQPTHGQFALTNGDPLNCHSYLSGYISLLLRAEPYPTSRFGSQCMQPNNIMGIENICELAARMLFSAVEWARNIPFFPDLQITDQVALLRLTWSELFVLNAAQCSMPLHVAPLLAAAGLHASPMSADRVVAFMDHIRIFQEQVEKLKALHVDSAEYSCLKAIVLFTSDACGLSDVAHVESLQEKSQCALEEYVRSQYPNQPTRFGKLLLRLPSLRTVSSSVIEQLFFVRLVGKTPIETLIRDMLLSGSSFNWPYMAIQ
aDG glyco up: alpha-DG glycosylation activation | Pro5-aDG cells, alpha-DG glycosylation AlphaScreen (IIH6); 0% Pro5, 100% B10-LARGE cell signal | activation, % at 10 µM | 360,000 tested, 0.22% active;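 active = activation of at least 8% versus controls, or a plate z-score of at least 8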;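 also: Pro5 are CHO cells carrying HIG-tagged alpha-DG that lacks glycosylation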
Gli-Sufu antag: antagonists of Gli-Sufu signaling. Sufu-KO-LIGHT fibroblasts, Gli luciferase reporter luminescence. inhibition, % at 5 µM. 340,000 tested, 0.74% active. AID 588413;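 active = inhibition above about 55%, limit read from the data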
Env fusion inh: inhibitors of HIV Env-mediated cell fusion; HeLa-JRFL Env/CEM21 cell fusion, luciferase; inhibition, % at 12.3 µM; 360,000 tested, 1.1% active; AID 651610;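 active = mean replicate inhibition score of at least 50 and every replicate individually at or above 50; inconclusive = only one of the two criteria met; inactive = mean below 50 and not all replicates reaching 50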
GalR3 antagonist: blocks the human galanin receptor 3. O60755. AID 651719. inhibition, % at 3 µM. 360,000 tested, 0.44% active. HEK293 GalR3-CNG cAMP membrane potential fluorescence; galR3 body fused to GalR1 C-terminus;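 active = inhibition above the screen-wide average plus 3 SD, cut at about 13% in these data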;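 also: forskolin and galanin both at EC90 stimulate the cells; cAMP rise reported by CNG channel membrane potential dye signal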
Target sequence (O60755 1-299 limits assumed): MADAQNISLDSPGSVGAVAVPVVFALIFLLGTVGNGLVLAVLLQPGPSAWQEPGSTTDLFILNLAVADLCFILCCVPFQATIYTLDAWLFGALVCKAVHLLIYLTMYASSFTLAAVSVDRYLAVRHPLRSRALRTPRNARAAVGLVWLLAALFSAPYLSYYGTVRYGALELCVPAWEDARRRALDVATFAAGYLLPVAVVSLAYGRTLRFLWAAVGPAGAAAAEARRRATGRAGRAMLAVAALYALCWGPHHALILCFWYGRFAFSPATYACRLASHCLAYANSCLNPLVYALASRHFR
Gli antag conf: Gli-SUFU antagonism confirmation, single concentration. shares compounds with Gli-Sufu antag. Sufu-KO-LIGHT cells, Gli luciferase reporter, luminescence. inhibition, % at 5 µM. 2,500 tested, 40% active. AID 602428;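 active = mean inhibition at 5 µM reaching about 45%, limit read from the data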
Gli cytotox: counter-screen for Gli-SUFU antagonists: cytotoxicity; 2,500 tested, 32% active; Sufu-KO-LIGHT cells cytotoxicity, ATP luminescence; cytotoxicity, % at 5 µM; shares compounds with Gli-Sufu antag; AID 651994;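 active = mean cytotoxicity at 5 µM above about 25%, limit read from the data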;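 also: cells exposed to compound overnight for roughly 16 to 18 hours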
Wnt3a cs: Wnt3a reporter inhibition counter-screen; Wnt-LIGHT cells, Wnt3a-driven luciferase reporter, luminescence; inhibition, % at 6.25 µM; AID 651995; 2,500 tested, 20% active; shares compounds with Gli-Sufu antag;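 active = mean inhibition above about 25%, limit read from the data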
Each line names hits and unclear results; the compound was inactive in the other large screens (follow-up assays come after a bar, where shown). Shown are actives, neighbours in structure and some others; about 2.1% of the full set was active somewhere.

CC(=O)C1=NN(c2ccccc2)C(c2cccs2)N1c1ccc(N(C)C)cc1 (stereo not given)	Gli-Sufu antag 79 | Gli antag conf 79 | Gli cytotox 33 | Wnt3a cs inactive
Cc1ccc(S(=O)(=O)N[C@@H]2C=C[C@H](CC(=O)NCCCN(C)C)O[C@H]2CO)cc1	none (no result: NR2F2 inh, aDG glyco up, Gli-Sufu antag, GalR3 antagonist)
Cn1cc(-c2coc3c(C(=O)NCc4cccnc4)cccc23)cn1	none (no result: Gli-Sufu antag, Env fusion inh)
NC1=NC[C@H](c2ccccc2)N1CCCCC1CCCCC1	Gli-Sufu antag 62 | Gli antag conf 54 | Gli cytotox 34 | Wnt3a cs inactive
O=C(CCn1ccc2cc(S(=O)(=O)N3CCCC3)ccc21)NCCc1ccccc1	none
Cc1cc2cc(CN(CC3CCCO3)C(=S)Nc3ccccc3)c(=O)[nH]c2cc1C (stereo not given)	Gli-Sufu antag 62.8 (no result: Env fusion inh) | Gli antag conf 79.9 | Gli cytotox 50.4 | Wnt3a cs inactive
O=C(NC1CCCCC1)C(c1ccc2ncccc2c1)N(Cc1cccs1)C(=O)c1cccs1 (stereo not given)	none (no result: Env fusion inh)
Cc1cccc(C)c1NC(=O)CSc1nnnn1C	Gli-Sufu antag 57 (no result: Env fusion inh) | Gli antag conf inactive | Gli cytotox inactive | Wnt3a cs inactive
CCN(C(=O)COC(=O)/C=C/c1cnc2ccccc2n1)C1CCS(=O)(=O)C1 (stereo not given)	Gli-Sufu antag 56 | Gli antag conf inactive | Gli cytotox inactive | Wnt3a cs inactive
C[C@H](O)C#Cc1cnc2c(c1)C(=O)N([C@H](C)CO)C[C@@H](C)[C@H](CN(C)C(=O)Cc1ccncc1)O2	none (no result: NR2F2 inh, aDG glyco up, Gli-Sufu antag, GalR3 antagonist)
C[C@@H]1CCCCO[C@H](CN(C)C(=O)Nc2ccc(C(F)(F)F)cc2)[C@H](C)CN([C@H](C)CO)C(=O)c2cc(NS(=O)(=O)c3cccs3)ccc2O1	none (no result: NR2F2 inh, aDG glyco up, Gli-Sufu antag, GalR3 antagonist)
COc1ccc(-n2cc(-c3ccccc3)[n+]3c2CCCCC3)cc1	Gli-Sufu antag 85 | Gli antag conf 87 | Gli cytotox 28 | Wnt3a cs 37
O=C(COC(=O)c1cnc(Cl)c(Cl)c1)NCCC1=CCCCC1	none | Gli antag conf inactive | Gli cytotox inactive | Wnt3a cs inactive
COc1ccc(S(=O)(=O)Nc2ccc(F)cc2F)cc1C(=O)N1CCOCC1	Gli-Sufu antag 60.9 | Gli antag conf inactive | Gli cytotox inactive | Wnt3a cs inactive
O=C(CN1C(=O)c2ccccc2S1(=O)=O)c1cccc(Br)c1	Gli-Sufu antag 67 | Gli antag conf 74 | Gli cytotox inactive | Wnt3a cs 85
CCc1cccc(NC(=O)C2CCCN2S(=O)(=O)c2cccc3cccnc23)c1 (stereo not given)	none | Gli antag conf inactive | Gli cytotox inactive | Wnt3a cs inactive
CCCN(C)C[C@@H]1OCCCC[C@H](C)Oc2ccc(NC(=O)C3CCCCC3)cc2C(=O)N([C@@H](C)CO)C[C@@H]1C	none (no result: NR2F2 inh, aDG glyco up, Gli-Sufu antag, GalR3 antagonist)
COc1ccccc1/C=C1\SC(=S)N(Nc2nc(C)cc(C)n2)C1=O	none
CCCCC1CCC(C(=O)OCC(=O)N(CCOC)c2c(N)n(Cc3ccccc3)c(=O)[nH]c2=O)CC1 (stereo not given)	none
C[C@@H]1CN([C@H](C)CO)C(=O)c2cc(NC(=O)c3ccccc3)ccc2O[C@@H](C)CCCCO[C@@H]1CN(C)Cc1ccc(C(F)(F)F)cc1	none (no result: NR2F2 inh, aDG glyco up, Gli-Sufu antag, GalR3 antagonist)
CCCC#Cc1ccc2c(c1)O[C@@H](CN(C)C(=O)c1ccccc1)[C@H](C)CN([C@H](C)CO)S2(=O)=O	none (no result: NR2F2 inh, aDG glyco up, Gli-Sufu antag, GalR3 antagonist)
CCO[C@@H]1OC(C(=O)NCc2nc3ccccc3[nH]2)=C[C@H](C(C)(C)C)[C@H]1CCCO	none | Gli antag conf 58 | Gli cytotox 60 | Wnt3a cs inactive
COc1cc(C=O)c(-c2c(C=O)cc(OC)c3c2OCO3)c2c1OCO2	Gli-Sufu antag 63.1 | Gli antag conf inactive | Gli cytotox inactive | Wnt3a cs inactive
Cc1csc(NC(=O)c2cc3c(s2)CCC3)n1	Gli-Sufu antag 62 (no result: Env fusion inh) | Gli antag conf inactive | Gli cytotox inactive | Wnt3a cs inactive
COc1ccc(NC(=S)Nc2ccc(Oc3ccccc3)cc2)cc1	Gli-Sufu antag 77 (no result: Env fusion inh) | Gli antag conf inactive | Gli cytotox inactive | Wnt3a cs inactive
CCOc1ccc(/C(O)=C/C(=O)C(=O)Nc2ccc(S(=O)(=O)NC(C)=O)cc2)cc1	Gli-Sufu antag 83.8 | Gli antag conf inactive | Gli cytotox inactive | Wnt3a cs inactive
CCOc1ccc(NC(=O)c2ccc(F)c(S(=O)(=O)N3CCCC3)c2)cc1	none (no result: Gli-Sufu antag)
C[C@@H]1CN([C@@H](C)CO)S(=O)(=O)c2ccc(C#C[C@@H](C)O)cc2O[C@@H]1CN(C)C(=O)C1CCCCC1	none (no result: NR2F2 inh, aDG glyco up, Gli-Sufu antag, GalR3 antagonist)
N#Cc1cccc(NC(=O)CNc2cccc(S(=O)(=O)N3CCCC3)c2)c1	Gli-Sufu antag 66 (no result: Env fusion inh) | Gli antag conf inactive | Gli cytotox inactive | Wnt3a cs inactive
NC(=O)CC(NC(=O)c1ccccc1)c1ccc(N2CCC(Cc3ccccc3)CC2)c([N+](=O)[O-])c1 (stereo not given)	Gli-Sufu antag 63, Env fusion inh 87 | Gli antag conf 54 | Gli cytotox 27 | Wnt3a cs inactive
CCN(CC(=O)NCc1cccs1)C(=O)/C=C/c1cccc(Br)c1	none
C[C@@H]1CN([C@@H](C)CO)C(=O)c2cc(NC(=O)Nc3ccccc3)ccc2O[C@@H](C)CCCCO[C@H]1CN(C)Cc1ccc(C(F)(F)F)cc1	none (no result: NR2F2 inh, aDG glyco up, Gli-Sufu antag, GalR3 antagonist)
CCCOc1ccccc1N/C(N)=N/c1nc(C)cc(C)n1	none
CC(C)(C)OC(=O)N1Cc2ccccc2C[C@H]1C(=O)NCC(=O)Nc1ccc2c(c1)OCCO2	none
CCC(=O)N(C)C[C@@H]1Oc2cc(C#CC3CCCCC3)ccc2S(=O)(=O)N([C@H](C)CO)C[C@@H]1C	none (no result: NR2F2 inh, aDG glyco up, Gli-Sufu antag, GalR3 antagonist)
O=C(CN1C(=O)c2ccccc2S1(=O)=O)c1ccccc1F	Gli-Sufu antag 60 | Gli antag conf 78 | Gli cytotox inactive | Wnt3a cs 89
c1cncc(-c2nc(N3CCCCCC3)c3ccccc3n2)c1	none (no result: Env fusion inh)
C[C@@H]1CN([C@@H](C)CO)C(=O)c2cc(NC(=O)Cc3cn(C)c4ccccc34)ccc2O[C@H]1CN(C)Cc1ccncc1	none (no result: NR2F2 inh, aDG glyco up, Gli-Sufu antag, GalR3 antagonist)
COc1ccc(C#Cc2cnc3c(c2)C(=O)N([C@@H](C)CO)C[C@@H](C)[C@H](CN(C)C(=O)Nc2cccc(OC)c2)O3)cc1	none (no result: NR2F2 inh, aDG glyco up, Gli-Sufu antag, GalR3 antagonist)
CC(C)(C)c1ccc(OCCCN2CCCC2)cc1	Gli-Sufu antag 57.4 | Gli antag conf inactive | Gli cytotox inactive | Wnt3a cs inactive
COc1ccccc1N1CCN(C(=O)c2cc3sccc3n2C)CC1	Gli-Sufu antag 92.0 | Gli antag conf inactive | Gli cytotox inactive | Wnt3a cs inactive
C[C@@H]1CCCCO[C@H](CN(C)C(=O)Nc2ccc(C(F)(F)F)cc2)[C@@H](C)CN([C@H](C)CO)C(=O)c2cc(NS(=O)(=O)c3ccccc3)ccc2O1	none (no result: NR2F2 inh, aDG glyco up, Gli-Sufu antag, GalR3 antagonist)
O=C(OCCOc1ccc(Cl)cc1)c1cc(S(=O)(=O)N2CCCCC2)ccc1N1CCOCC1	Gli-Sufu antag 68.6 (no result: Env fusion inh) | Gli antag conf 67.7 | Gli cytotox 32.4 | Wnt3a cs 26.4
COc1ccc(N(Cc2ccccc2)C(=O)CSc2nnc(Cn3nnc4ccccc43)o2)cc1	none (no result: Env fusion inh)
CCOC(=O)c1ccc(NC(=O)Nc2ccc(OC)c(OC)c2)cc1	Gli-Sufu antag 61 | Gli antag conf inactive | Gli cytotox inactive | Wnt3a cs inactive

From PubChem
